Assay outcomes as filed in PubChem.
IMPase cell inh – IMPase inhibition in cells; CHO-M1 cells, IP1 accumulation, HTRF TR-FRET ratio; AID 901; inhibition (IP1 accumulation), % at 46.1 µM; P97697; 120,000 tested, under 10 active; active = well fitted curve in the direction sought with a large enough effect in the signal ratio, not every such curve was filed as active; inconclusive = small, poorly fitted or top-dose-only effect, or a change in a side signal; inactive = no such curve, though single readings can be large or run the other way; the % refers to the signal ratio;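 also: cells stimulated with carbachol in lithium chloride buffer; plate controls were DMSO basal wells for no effect and reference inhibitor wells for full effect; higher means more IMPase inhibition seen as more IP1 and lower FRET ratio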
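Cellular IMPase inhibition is scored as a rise in cytosolic IP1, detected by competitive TR-FRET between d2-labelled IP1 and a europium anti-IP1 antibody. M1-expressing CHO cells were stimulated with carbachol for 30 min at 37C, with lithium (50 mM LiCl) present in the buffer.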
12-hLO inh – 12-hLO (ALOX12) enzyme inhibition; AID 1452; purified 12-hLO, xylenol orange hydroperoxide absorbance; Potency, µM (series often up to 57.1 µM), inactives show at the top dose activity change, negative = inhibition, usual class: inhibitors; actives 0.12% (n = 150,000); P18054; active = well fitted curve in the direction sought with a large enough effect; inconclusive = small, poorly fitted or top-dose-only effect, or another doubt; inactive = no such curve, though single readings can be large; an effect the other way counts as inactive or inconclusive; also: potency is read from the fitted curve at half-maximal effect; nearly all actives have a fitted effect of over 55% in size
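Purified human 12hLO (150 nM), preincubated 15 min with compound, then 40 uM arachidonic acid for 30 min, room temperature, Hepes pH 7.0 with 0.01% Triton X-100. Hydroperoxide detected by ferrous iron/xylenol orange; 573/405 nm absorbance ratio gives reaction progress.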
PNC inhibitor – blocks assembly of the perinucleolar compartment. PC3M PTB-GFP, PNC prevalence imaging, 16 h; stronger effect = lower value. activity change (PNC), negative = inhibition, % at 10 µM. AID 2417. actives 3.1% (n = 140,000);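 active = readout at or below -70, meaning at least 70% loss of cells showing the perinucleolar compartment, a nuclear body marking cancer cells; inconclusive = readout between -30 and a set limit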;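 also: plate controls were DMSO wells for no effect and camptothecin positive control wells for full effect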
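Read-out is percentage of cells bearing a perinucleolar compartment, from automated 20x imaging of fixed, Hoechst-stained PC3M PTB-GFP cells. Cells were seeded 4 h, then exposed 16 h to compound (23 nl of library stock) in duplicate plates.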
IMPase Li cell – membrane-permeable IMPase blocker, potentiated with lithium; CHO-M1 cells, IP1 TR-FRET (IP-One), carbachol + lithium; actives 0.35% (n = 210,000); Potency, µM (doses to about 59.4 µM), for the others: at the top dose activity, negative = IMPase inhibition, most hits filed as inhibitors; active = well fitted curve in the direction sought with a large enough effect; inconclusive = small, poorly fitted or top-dose-only effect, or another doubt; inactive = no such curve, though single readings can be large; an effect the other way counts as inactive or inconclusive;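 also: IP1 builds up when IMPase is blocked and the TR-FRET signal falls; potency is read from the fitted curve at half-maximal effect; plate controls were basal vehicle for no effect and high inhibitor control for full effect; nearly all actives have a fitted effect of over 50% in size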
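CHO cells stably expressing M1 receptor (2000/well) were cultured 16–30 h, then exposed to compounds with a small lithium addition for 30 min at 37C. IP1 was measured by TR-FRET competition; AC50 from Hill fits.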
HPGD block – HPGD (human) dehydrogenase inhibition; P15428; purified HPGD, NADH fluorescence kinetic, PGE2 substrate; Potency, µM, without a hit: at the top dose activity change, negative = inhibition, actives largely listed as inhibitors; actives 4.3% (n = 150,000); AID 894; also: potency is read from the fitted curve at half-maximal effect
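20 nM HPGD preincubated 15 min at room temperature with compound in 50 mM Tris-HCl pH 8, 0.01% Tween 20. Started with 1 mM NAD+ and 30 uM prostaglandin E2; NADH fluorescence (360/450 nm) read 5 times over 30-s intervals, last minus first.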
ALDH1A1 inh – blocks purified human ALDH1A1 activity | Purified ALDH1A1, NADH fluorescence, propionaldehyde substrate | Potency, µM (highest dose often 75.3 µM), for the others: at the top dose activity, negative = inhibition, usual class: inhibitors | actives 7.3% (n = 220,000);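 also: potency is read from the fitted curve at half-maximal effect; plate controls were no enzyme wells and a reference inhibitor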
Target sequence (P00352 whole entry, looked up): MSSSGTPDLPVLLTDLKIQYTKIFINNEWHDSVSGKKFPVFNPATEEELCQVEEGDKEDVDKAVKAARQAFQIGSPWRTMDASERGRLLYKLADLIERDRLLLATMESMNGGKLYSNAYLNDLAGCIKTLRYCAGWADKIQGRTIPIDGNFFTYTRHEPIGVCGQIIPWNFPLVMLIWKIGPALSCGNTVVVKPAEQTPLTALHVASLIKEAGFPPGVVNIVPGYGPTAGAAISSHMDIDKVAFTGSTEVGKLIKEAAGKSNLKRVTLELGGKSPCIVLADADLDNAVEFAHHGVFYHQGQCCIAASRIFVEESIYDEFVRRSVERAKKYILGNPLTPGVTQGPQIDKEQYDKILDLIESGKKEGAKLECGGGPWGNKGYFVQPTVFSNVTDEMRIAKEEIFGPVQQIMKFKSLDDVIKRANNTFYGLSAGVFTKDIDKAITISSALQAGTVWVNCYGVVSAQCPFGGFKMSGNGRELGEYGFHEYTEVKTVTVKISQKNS
* = called active by the depositor; [ ] = remark or other dose. An excerpt weighted towards active compounds, which were near 11% of everything screened. Unless noted, calls follow the shape of the dose curve; as a rule, active = well fitted inhibition curve with a large enough effect (not every such curve was filed as active); inconclusive = small, poorly fitted or top-dose-only effect, or another doubt; inactive = no such curve, though single readings can be large or run the other way. Unless noted, % is scaled to controls: 0 for no effect and ±100 for the full control effect.

NNC(=O)CSCc1nc(-c2ccc(Cl)cc2)cs1 was read as ALDH1A1 inh 0.708µM*.
Screening Cc1sc(-n2c(C)cc(/C=N/n3cnnc3)c2C)c(C#N)c1C returned IMPase cell inh 10.8, 12-hLO inh -3.0%, PNC inhibitor 7.7 and ALDH1A1 inh 3.98µM*.
CSc1ccccc1C(=O)NCCSc1ccccc1 was read as IMPase cell inh -1.1, 12-hLO inh 0.7%, PNC inhibitor -15.2, IMPase Li cell 4.8%[38.3 µM], HPGD block 15.8µM* and ALDH1A1 inh -4.5%.
Screening C/C(=C\c1ccc(Cl)cc1)C(C)(C)C(=O)O returned 12-hLO inh 2.4%[11.4 µM], IMPase Li cell -3.5%, HPGD block -6.8% and ALDH1A1 inh -11.1%[13.5 µM].
`Cc1cccc(C(=O)NC(=S)Nc2ccccc2C(F)(F)F)c1` gave 12-hLO inh inconclusive, PNC inhibitor 43.3, IMPase Li cell 5.5%, HPGD block -10.0% and ALDH1A1 inh 17.8µM*.
COc1ccc(C2NC(=O)NC(O)(C(F)(F)F)C2C(=O)c2ccc(F)cc2)cc1 (configuration not stated) was read as IMPase cell inh 8.3, 12-hLO inh -9.0%, PNC inhibitor -1.2, IMPase Li cell 54.2%[38.3 µM], HPGD block -1.4% and ALDH1A1 inh inconclusive.
`CC(=O)c1c(C)[nH]c(C(=O)CSc2nc3ccc(C)cc3[nH]2)c1C` gave IMPase cell inh 3.5, 12-hLO inh 5.0%, PNC inhibitor -14.9, IMPase Li cell 9.6%, HPGD block -29.5% and ALDH1A1 inh 25.1µM*.
Screening CN1c2ccccc2C(C)(C)C12CC(c1ccc(S(=O)(=O)N3CCCCC3)cc1)=NO2 (configuration not stated) returned 12-hLO inh -2.0%, PNC inhibitor inconclusive, IMPase Li cell -8.5%, HPGD block -8.2% and ALDH1A1 inh 10.5%.
Screening O=C(c1cccc(C(F)(F)F)c1)C1CCCN(Cc2cccn2-c2ccccn2)C1 (configuration not stated) returned IMPase Li cell 27.4% and ALDH1A1 inh 4.1%.
`C[C@]12CC[C@@H]3c4ccc(O)cc4CC[C@H]3[C@@H]1CC[C@H]2O` gave 12-hLO inh -0.3%[0.00818 µM], IMPase Li cell 6.9%, HPGD block -0.9% and ALDH1A1 inh -1.6%.
Cc1cccc(C)c1Nc1nnc(SCc2nc3ccccc3c(=O)[nH]2)s1 was read as 12-hLO inh -4.7%, PNC inhibitor -118.2*, IMPase Li cell 0.4%, HPGD block -10.0% and ALDH1A1 inh -4.2%.
For N#Cc1c(Sc2ncc(C(F)(F)F)cc2Cl)nsc1C/C=N\OCc1ccccc1Br the results were IMPase cell inh 10.9, 12-hLO inh -13.1%, PNC inhibitor -1.4, IMPase Li cell -1.0%[38.3 µM], HPGD block -25.1% and ALDH1A1 inh 10µM*.
Screening C=CCNc1ncnc2c1cnn2-c1ccc(C)cc1C returned IMPase cell inh -2.1, 12-hLO inh -10.7%, PNC inhibitor 5.9, IMPase Li cell 21.2%[38.3 µM], HPGD block 14.1µM* and ALDH1A1 inh -0.3%.
`Nc1cccc2c1C(=O)N(CC(=O)NC13CC4CC(CC(C4)C1)C3)C2=O` gave IMPase Li cell -5.4% and ALDH1A1 inh inconclusive.
For O=C1Nc2ccccc2[C@]1(O)Cc1ccccn1 the results were 12-hLO inh -0.9%[11.4 µM], IMPase Li cell -5.3%, HPGD block 1.9% and ALDH1A1 inh 10.4%[13.5 µM].
